This passage reports outcome and AC50 results from PubChem BioAssay (EPA / NIEHS).

Values joined by “and” are separate entries in the source; they are usually repeats but may differ in a detail not shown here. Equal values may be shown once. Active and inactive are the calls of the source. The calls were made as follows: active = hit-call score of the fitted dose curve at least 0.9, where 1 is the maximum; inactive = score below 0.9.

Broadly, the AC50 is the concentration giving half of the maximal activity seen.

The assay is described as follows: BSK_3C_SRB: Viability Assessment in the BioMAP Diversity Plus: 3C Assay (AID 2283023).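 Also: fitted both ways against DMSO so a hit may be signal rise or drop.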 To be noted: primary human endothelial cells (HUVEC). As to the method:
BSK_3C is a cell-based, multiplexed-readout assay that uses umbilical vein endothelium, a human vascular primary cell, with measurements taken at 24 hours after chemical dosing in a 96-well plate.BSK_3C_SRB is an assay component measured in the BSK_3C assay. It measures 0.1% sulforhodamine related to cell death using Sulforhodamine staining technology.Data from the assay component BSK_3C_SRB was analyzed into 1 assay endpoint. This assay endpoint, BSK_3C_SRB, was analyzed with bidirectional fitting relative to DMSO as the negative control and baseline of activity. Using a type of viability reporter, gain or loss-of-signal activity can be used to understand changes in the signaling. Furthermore, this assay endpoint can be referred to as a primary readout, because this assay has produced multiple assay endpoints where this one serves a signaling function. To generalize the intended target to other relatable targets, this assay endpoint is annotated to the cell morphology intended target family, where the subfamily is cell conformation.
The levels of cell surface (or secreted, indicated by the prefix "s") biomarker endpoints were measured by ELISA. Overt cytotoxicity to cells in confluent adherent cultures (all systems other than the BT system) was assessed by measuring total protein levels using sulforhodamine B (SRB) staining in parallel cultures at the time of biomarker measurements, indicated as SRB endpoints. For proliferation assays for adherent cell types, individual cell types are cultured at sub-confluence and relative cell numbers quantified by SRB staining at time points optimized for each system (48 h: 3C and CASM3C systems; 72 h: BT and HDF3CGF systems; 96 h: SAg system). SRB was performed by staining cells with 0.1% SRB after fixation with 10% TCA and reading wells at 560 nm.Viability and proliferation of PBMC (T cells) was quantified by Alamar Blue reduction for the SAg and BT systems. For PBMC viability (referred to as PBMC Cytotoxicity within the assay endpoint names), cells were plated (75,000/well in a 96-well plate) and then chemical samples added for 1 h before addition of activators, SEB and TSST-1 (20 ng/mL final concentration each). Cells were incubated for 90 h. Then, Alamar Blue (20 uL/well) (Invitrogen, Cat DAL1100) was added for 6 h, and the plates were read with a fluorescence microplate reader at 546/580 nm (excitation/emission). For PBMC proliferation, cells were plated and activated as above but incubated for only 16 h prior to addition of Alamar Blue. Plates were read after 6 h.
In the case of `CC=C(C)C(C)=O`, the result was inactive.

Consider `CCCCC1C(=O)N(c2ccccc2)N(c2ccccc2)C1=O`, for which the result was inactive.

For `c1ccc(Nc2cccc3ccccc23)cc1`, the AC50 was 31.8 µM (active) and 34 µM (active).

In the case of `O=C(O)C(F)(F)C(F)(F)C(F)(F)C(F)(F)C(=O)O`, the result was inactive.

Take `CCCCCCCCCCCC(=O)N(C)CC(=O)O`: the result was inactive.

As to `CC1=CC=C(C(C)C)CC1`, the result was inactive.

On to `C=CC(=O)NCOCCCC`, for which the outcome was inactive.

Regarding `CCOC(=O)C1=NOC(c2ccccc2)(c2ccccc2)C1`, the outcome was inactive.

Take `O=C1CCCCCCCCCCC1`: the result was inactive.

Take `C=CCCCCCCCCC=O`: the outcome was inactive.

Consider `c1ccc2sc(SSN3CCOCC3)nc2c1`, for which the AC50 is 6.19 µM (active).

For the compound `CC(C)c1cccc(C(C)C)c1N`, the outcome was inactive.

As to `Clc1cc(Cl)c(Cl)c(Cl)c1Cl`, the result was inactive.

Turning to `COc1ccc(C(=O)/C(Br)=C\C(=O)O)cc1`, the result was inactive.

For `CC(Cl)COP(=O)(OCC(C)Cl)OCC(C)Cl` (stereo not given), the result was inactive.

For the compound `CCCCCCCCCCCC(C)=O`, the half-maximal activity concentration (AC50) is 29.9 µM (active).

For the compound `Nc1ccc(C(=O)O)cc1`, the result was inactive.

As for `CCN1CN(CC)CN(CC)C1`, the result was inactive.

`CCCCCCC=O`: the result was inactive.

Turning to `C=CC(=O)OCCCCCCCC(C)C`, the outcome was inactive.

With `O=C(Cl)c1c(Cl)c(Cl)c(C(=O)Cl)c(Cl)c1Cl`, the result was inactive.

Take `c1ccc2c(c1)[nH]c1ccccc12`: the result was inactive.

Turning to `CC(CCC(=O)O)(c1ccc(O)cc1)c1ccc(O)cc1`, the outcome was inactive.

Take `C=CC(=O)OCC(C)OCC(C)OCC(C)OC(=O)C=C` (stereo not given): the AC50 is 20 µM (active).

For `CCCCCCCO`, the result was inactive.

In the case of `CC1(C)CC(O)CC(C)(C)N1[O]`, the result was inactive.

`Oc1c(Cl)cc(Cl)c(Cl)c1Cl`: the concentration at half-maximal activity (AC50) was 20 µM (active).

With `Nc1nc(N)nc(-c2ccccc2)n1`, the result was inactive.

As to `Cc1ccc([N+](=O)[O-])cc1N`, the result was inactive.

As to `CCCCCCCCC(CO)CCCCCC` (stereo not given), the result was inactive.

Turning to `CC(C)C(=O)OCCc1ccccc1`, the result was inactive.

As to `CCOC(=O)C1=NN(c2ccc(Cl)cc2Cl)C(C)(C(=O)OCC)C1` (stereo not given), the AC50 was 20 µM (active).

For the compound `CC(C)[N+](C)(CCOC(=O)C1c2ccccc2Oc2ccccc21)C(C)C`, the outcome was inactive.

Consider `Nc1cccc(N)n1`, for which the outcome was inactive.

For the compound `CCOC(=O)/C=C\C(=O)OCC`, the outcome was inactive.

In the case of `O=C1CCCCCCCCCCCN1`, the outcome was inactive.

For `Cc1c(O)cccc1O`, the result was inactive.

Turning to `CC/C=C\C/C=C\C/C=C\CCCCCCCC(=O)OC`, the concentration at half-maximal activity (AC50) was 29.8 µM (active).

For the compound `COC(OC)(C(=O)c1ccccc1)c1ccccc1`, the result was inactive.

Consider `CCNc1nc(NC(C)(C)C)nc(OC)n1`, for which the result was inactive.
